PubChem BioAssay (Tox21)
Records with an inconclusive call do not appear. Values without a mark were called inactive. The source made the active and inactive calls. The call rests on the fitted dose curve; in most records, active means well fitted activation curve with a large enough effect in the repeat runs; inconclusive means weak or mixed curves; inactive means no such curve, though single readings can be large or run the other way.

Assay: qHTS assay for small molecules that induce genotoxicity in human embryonic kidney cells expressing luciferase-tagged ATAD5 (AID 651632); further: nearly all actives have a fitted effect of over 15% in size
Settings: HEK293T ATAD5-luciferase induction, 16 h; series mostly up to 83.3 µM; activation: at the top concentration
Excerpt: U.S. Tox21 Program National Center for Advancing Translational Sciences [NCATS] NIH Chemical Genomics Center [NCGC] U.S. Environmental Protection Agency [EPA] National Institutes of Environmental Health Sciences [NIEHS] National Toxicology Program [NTP] U.S. Food and Drug Administration [FDA] Tox21 Assay Overview: As cancer cells divide rapidly and during every cell division they need to duplicate their genome by DNA replication. The failure to do so results in the cancer cell death. Based on this concept, many chemotherapeutic agents were developed but have limitations such as low efficacy and severe side effects etc. A new cell based assay was developed to find the compounds that effectively block DNA replication either by directly damaging DNA or by inhibiting other cellular mechanisms. Enhanced Level of Genome Instability Gene 1 (ELG1; human ATAD5) protein levels increase in response to various types of DNA damage. Using a luciferase reporter-gene tagged with ATAD5, a cell-based assay [developed by Kyungjae Myung, NHGRI, NIH] was used to measure the induction of ATAD5 in human embryonic kidney cells (HEK293T). So, increase in luciferase activity can be used to identify the compounds that cause genetic stress.
Tox21 Assay Protocol Summary: For genotoxicity screening, 2,000 cells in 5 uL/well were dispensed into white, solid-bottom 1536-well plates using a Multidrop Combi (Thermo Scientific) dispenser. Following transfer of 23 nL compound or DMSO vehicle by a pin tool, the plates were incubated 16 hr at 37C and 5% CO2. 5 ul Amplite (AAT Bioquest, Inc.) was then added to each plate and following 30 min incubation at room temperature, luciferase activity was quantified on a ViewLux CCD-based plate reader.
On the % scale 0 is the no-effect control and ±100 the full control effect.

| Structure (SMILES) | activation | Potency |
| --- | --- | --- |
| CCN(CC)CCNC(=O)c1cc(Br)c(N)cc1OC | -0.508% |  |
| C=CCOc1ccccc1OCC(O)CNC(C)C (stereo not given) | -2.19% [at 39.1 µM] |  |
| c1cc(CCCc2ccncc2)ccn1 | -3.9% |  |
| CC(C)(COC(=O)c1ccccc1)COC(=O)c1ccccc1 | 4.01% |  |
| CCC(=O)O[C@]1(C(=O)CCl)[C@@H](C)C[C@H]2[C@@H]3CCC4=CC(=O)C=C[C@]4(C)[C@@]3(F)[C@@H](O)C[C@@]21C | 3.62% |  |
| CCN(CC)CCOC(=O)C(c1ccccc1)C1CCCCC1 (stereo not given) | -3.59% |  |
| CCC(Cl)CCC(Cl)C(Cl)CC(Cl)C(Cl)C(Cl)CCl (stereo not given) | 4.05% |  |
| CCO[C@H](Cc1ccc(OCCc2ccc(OS(C)(=O)=O)cc2)cc1)C(=O)O | -0.178% |  |
| CCOC(=O)c1cccnc1 | 0.7% |  |
| O=C1CCC(=O)O1 | -0.47% [at 95.3 µM] |  |
| OCc1cc(C(O)CNCCCCCCOCCCCc2ccccc2)ccc1O (stereo not given) |  | inactive |
| O=[N+]([O-])c1ccc2[nH]ncc2c1 | 0.57% |  |
| CCCCC1=NC2(CCCC2)C(=O)N1Cc1ccc(-c2ccccc2-c2nn[nH]n2)cc1 | 1.83% |  |
| C=CCOC(=O)CCC1CCCCC1 | -0.908% |  |
| Cc1oc2c(NC(=O)c3c(Cl)cccc3Cl)cccc2c1C(C)(C)O | -8.52% |  |
| C[C@@H](c1ncncc1F)C(O)(Cn1cncn1)c1ccc(F)cc1F (stereo not given in full) | 2.11% |  |
| S=C([S-])NCCNC(=S)[S-].[Mn+2] | 4% |  |
| CCCCCCCC/C=C\CCCCCCCC(=O)OCC | 1.92% |  |
| CC(=O)OC[C@H]1O[C@@H](n2ncc(=O)[nH]c2=O)[C@H](OC(C)=O)[C@@H]1OC(C)=O | -7.8% |  |
| c1ccc(CNCCNCc2ccccc2)cc1 | -1.6% |  |

| Structure (SMILES) | activation | Potency |
| --- | --- | --- |
| CC1OC(=O)C(C)OC1=O (stereo not given) | 1.61% |  |
| O=C(Nc1ccc(S(=O)(=O)N2CCOCC2)cc1)c1cc(Cl)ccc1NS(=O)(=O)c1ccc(Cl)s1 | -2.4% |  |
| CC(C)(C)OCC1CO1 (stereo not given) | 2.86% [at 95.3 µM] |  |
| Nc1ccc(S(=O)(=O)Nc2ccccc2)cc1 | -2.02% |  |
| O=C(c1ccc(F)cc1)C1CCN(CCn2c(=S)[nH]c3ccccc3c2=O)CC1 | -8.9% |  |
| CN(C)CCN(Cc1ccc(Cl)cc1)c1ccccn1 | 0.444% [at 39.1 µM] |  |
| CCCCCC[C@@H](O)C/C=C\CCCCCCCC(=O)OC | 2.3% [at 95.3 µM] |  |
| CCCCNc1ccc(C(=O)OCCOCCOCCOCCOCCOCCOCCOCCOCCOC)cc1 | -9.18% [at 39.1 µM] |  |
| COS(=O)(=O)C(F)(F)F | 3.27% [at 95.3 µM] |  |
| COc1ccc(S(=O)(=O)N2C(=O)[C@@](c3ccccc3OC)(N3C[C@H](O)C[C@H]3C(=O)N(C)C)c3cc(Cl)ccc32)c(OC)c1 | -7.56% |  |
| CC1(c2ccccc2)OC(C(=O)O)=CC1=O (stereo not given) | 0.584% |  |
| CCOc1ccc(N)c([N+](=O)[O-])c1 | 3.59% |  |
| CCCCCCCCO[C@@H]1O[C@H](CO)[C@@H](O)[C@H](O)[C@H]1O | 1.26% |  |
| NC(N)=NCCC[C@H](N)C(=O)O | 3.03% |  |
| CCCCOC(=O)CCCCCCCC(=O)OCCCC | 2.49% |  |
| Cn1c(=O)cc(Oc2ccc(F)cc2F)c2cnc(NCC(C)(C)O)nc21 | -8.88% |  |
| O=C(O)c1ccco1 | 0.679% |  |
| OCCNCc1ccccc1 | -1.02% |  |
| COc1ccc(C(=O)c2ccc(OC)cc2O)c(O)c1 | 3.93% [at 95.3 µM] |  |
| O=CC1CC=CCC1 (stereo not given) | 1.02% |  |
